# High-throughput results as filed in PubChem BioAssay.
# APOBEC3G inh: APOBEC3G DNA deaminase inhibitors, primary screen, biochemical, fluorescence, single-stranded DNA substrate, uHTS; hit rate 0.28% among 330,000; DNA dC->dU-editing enzyme APOBEC-3G (Homo sapiens), Q9HC16; recombinant A3G, ssDNA deamination FAM/TAMRA fluorescence; inhibition, % at 20 µM;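 active means inhibition of at least 40% at 20 µM, with no more than 30% in the related APOBEC3A deaminase screen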;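 further: plate controls were DMSO wells with A3G for no effect and wells lacking A3G enzyme for full effect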
# Target sequence (Q9HC16 whole entry, looked up): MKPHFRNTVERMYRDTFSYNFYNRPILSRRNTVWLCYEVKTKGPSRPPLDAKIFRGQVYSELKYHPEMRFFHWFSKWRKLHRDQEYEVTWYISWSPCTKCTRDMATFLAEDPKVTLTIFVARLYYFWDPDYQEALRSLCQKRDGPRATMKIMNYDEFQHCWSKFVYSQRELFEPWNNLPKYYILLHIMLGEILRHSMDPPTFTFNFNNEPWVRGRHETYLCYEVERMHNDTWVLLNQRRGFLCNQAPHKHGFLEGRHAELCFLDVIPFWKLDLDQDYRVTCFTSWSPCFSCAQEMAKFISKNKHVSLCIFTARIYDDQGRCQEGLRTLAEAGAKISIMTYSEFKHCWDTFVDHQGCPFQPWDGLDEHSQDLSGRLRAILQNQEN
# AHR act: AHR activators, primary screen, cell-based, luminescence, luciferase reporter, human; Aryl hydrocarbon receptor (Homo sapiens), P35869; AHR-responsive luciferase reporter cells; activation, % at 5 µM; hit rate 2.5% among 320,000; in the data active means activation above about 47%;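 further: 0% = vehicle wells and 100% = reference agonist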
# NTR1 agonist: agonists of human NTR1, primary screen, imaging, U2OS cells, beta-arrestin-GFP, high content | activation, % at 20 µM | Neurotensin receptor type 1 (Homo sapiens), P30989 | AID 493036, 2011 | NTR1-U2OS beta-arrestin-GFP spot imaging, agonist mode | hit rate 0.17% among 330,000;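 active means activation at or above 40% of the spot to cytoplasm intensity ratio, with at least 20 cells analyzed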;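 further: 0% = DMSO without peptide and 100% = 100 nM NTR1 peptide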
# APOBEC3A inh: APOBEC3A ssDNA deaminase inhibitors, primary screen, selectivity assay for APOBEC3G inhibitor project, biochemical, FAM/TAMRA oligo cleavage fluorescence; DNA dC->dU-editing enzyme APOBEC-3A (Homo sapiens), P31941; recombinant A3A, FAM/TAMRA ssDNA deamination fluorescence; inhibition, % at 20 µM; hit rate 0.41% among 330,000; AID 493011, 2011;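 active means at least 40% inhibition at 20 µM here, with at most 30% in a related deaminase screen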;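 further: plate controls were A3A with DMSO for no effect and wells lacking A3A enzyme for full effect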
# Target sequence (P31941 whole entry, looked up): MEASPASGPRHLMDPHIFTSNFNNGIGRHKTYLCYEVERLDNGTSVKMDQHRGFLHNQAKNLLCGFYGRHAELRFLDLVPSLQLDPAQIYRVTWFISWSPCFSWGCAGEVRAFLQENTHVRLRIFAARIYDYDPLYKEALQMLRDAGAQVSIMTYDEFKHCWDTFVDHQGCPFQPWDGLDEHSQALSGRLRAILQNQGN
# * marks the source's active call; other numbers are inactive results; . = not tested or not shown. Only some compounds are listed: those with a hit (about 3.2% of all), similar ones and a draw of the others.
SMILES,APOBEC3G inh,AHR act,NTR1 agonist,APOBEC3A inh
COCCNc1ncnc2c1[nH]c1ccccc12,5.8,74.0*,0.2,1.0
Cc1nn2c(-c3ccc(F)cc3)ccnc2c1Cl,-9.2,58.2*,0.8,-3.4
C/C(=N/NC(=O)c1ccc(Br)o1)c1ccncc1,-11.4,50.0*,-0.4,21.4
Cc1ccccc1OCC(=O)N/N=C/c1ccc([N+](=O)[O-])o1,-6.2,3.2,-0.2,1.7
COc1ccc(-c2cn3c4c(sc3n2)CCCC4)cc1,-4.2,68.2*,4.3,-2.6
O=C(Nc1c(C(=O)c2ccccc2)oc2ccccc12)c1cc(-c2ccccc2O)n[nH]1,-3.9,67.9*,10.0,2.1
CCOC(=O)Cc1cc(-c2ccc(F)cc2)nc2ccc3ccccc3c12,.,60.6*,.,.
Cc1c(-n2c(SCC(=O)O)nnc2-c2ccccc2Br)c(=O)n(-c2ccccc2)n1C,-3.1,-3.1,1.8,1.1
COC(=O)C1N[C@@H]([C@@H](NC(=O)COc2ccccc2)C(=O)NCc2ccc(OC)cc2)SC1(C)C (stereo partly drawn),-6.5,4.0,0.6,-3.0
O=C(c1cccc(F)c1F)N1CCCc2ccccc21,-5.2,51.1*,-0.3,-5.3
O=C(/C=C/c1cc(Br)ccc1O)c1ccco1,5.6,1.9,47.1*,-12.2
Cc1ccc2nc3c(nc2c1C)CCCC3,-7.3,-0.5,0.0,-2.8
C=CCc1c(C)nc(-c2ccccc2)nc1N/N=C(\C)c1ccc(N)cc1,0.5,51.0*,1.0,0.9
CN(C)Cc1c(C(=O)N/N=C/c2cccs2)nnn1-c1nonc1N,-7.6,2.9,-0.2,-1.8
CC(=O)C1=C(C)NC(SCC(=O)c2ccccc2)=C(C#N)C1c1ccco1 (stereo not drawn),-4.5,106.6*,7.2,1.0
O=CNC(n1cnc2c(N3CCOCC3)ncnc21)C(Cl)(Cl)Cl (stereo not drawn),1.0,2.9,0.5,4.7
COc1cc(/C=N/Nc2nc3ccccc3[nH]c2=O)ccc1O,-6.1,24.7,-1.5,1.8
CC(C)C(c1nnnn1Cc1ccccc1)N(CCCO)Cc1cc2cc3c(cc2[nH]c1=O)OCO3 (stereo not drawn),-4.8,64.0*,1.0,3.0
Nc1nnnn1/N=C/c1ccccc1OCc1ccc(Cl)cc1Cl,0.3,72.7*,0.6,3.3
O=C(CCC(=O)N1CCOc2ccccc21)NCCc1ccccc1,-9.3,-0.3,-0.9,-5.3
Cc1ccc2cc(CN(CCO)Cc3nnnn3Cc3ccc(F)cc3)c(=O)[nH]c2c1,1.6,2.5,-1.1,2.4
COc1cc(NC(=O)c2ccccc2)cc(OC)c1,-3.9,46.0,-1.4,-5.9
Cc1ccc(NC(=O)CCC(=O)N2CCC(C)CC2)c([N+](=O)[O-])c1,-5.8,4.2,-0.8,0.6
O=C1c2ccccc2NC(c2cccc(O)c2)N1Cc1ccco1 (stereo not drawn),-1.9,48.0*,0.2,-6.4
COc1ccccc1C(=O)N/N=C(\C)c1cccnc1,-3.5,58.5*,-0.5,-4.9
SMILES,APOBEC3G inh,AHR act,NTR1 agonist,APOBEC3A inh
O=C(Nc1ccc(Cl)cc1)c1cc(S(=O)(=O)Nc2ccccn2)ccc1Cl,-13.8,0.1,0.3,-5.5
CCCCC(=O)Nc1nn(CC(C)C)c2nc3ccccc3cc12,17.3,38.7,2.6,11.5
S=C(NC1CCCC1)N1CCN(c2ccccn2)CC1,-6.6,57.1*,-0.6,-4.8
Cc1ccc(C(=O)ONC(=O)c2ccc(Cl)cc2)cc1[N+](=O)[O-],-1.7,55.4*,-0.9,-3.2
CCCCON1C(=O)c2cccc3cccc(c23)C1=O,-7.0,55.7*,-1.2,-6.6
CC(=O)N(CN1C(=O)c2ccccc2C1=O)c1cccc(C)c1,-4.4,1.6,0.2,-2.8
Brc1ccc2ncnc(Nc3cccc4ccccc34)c2c1,-11.3,58.8*,1.0,-5.9
NS(=O)(=O)c1ccc(CCNC(=O)c2ccc(-c3ccccc3)cc2)cc1,9.8,-0.6,-0.2,9.6
CC1CCN(C(=O)C2CCN(S(=O)(=O)c3cc(Cl)ccc3Cl)CC2)CC1,-8.6,-2.1,4.4,4.6
COc1cc2ccccc2cc1C(=O)Nc1cccnc1,-2.5,77.2*,1.3,-0.8
O=S(=O)(c1ccccc1)N1c2cc(Cl)ccc2Oc2nc3ccccc3nc21,-7.2,74.3*,0.4,-12.1
Cc1cc(=O)[nH]c(N/N=C/c2c(C)nn(-c3ccccc3)c2C)n1,-7.8,3.1,0.1,-1.6
CCn1c(CSc2nc3ccccc3[nH]2)nc2cc(C(=O)O)ccc21,-3.8,59.9*,0.8,-2.1
COc1ccc(/C=C/c2onc(C)c2S(=O)(=O)N2CCC(C(=O)N3CCCCCC3)CC2)cc1,-0.4,-1.4,-0.4,-3.1
Cc1c(CCOC(=O)C23CC4CC(CC(C4)C2)C3)sc[n+]1Cc1ccccc1,-6.7,69.1*,1.9,-2.9
Cc1cc(NC(=O)CSc2ccc3nnc(-c4cccs4)n3n2)no1,-6.7,48.9*,-1.3,2.3
CCCc1cc(=O)oc2cc(C)cc(OCC(=O)NCc3ccccn3)c12,-7.2,17.3,0.8,-7.6
O=C1CN(S(=O)(=O)c2ccc([N+](=O)[O-])cc2)CC(=O)N1,-7.9,0.1,-1.8,-2.6
Cc1c(C(=O)O)cnc2cc(-c3ccc(Cl)cc3)nn12,-2.8,13.2,-1.4,-1.9
Cc1cc(OC(F)F)ccc1NC(=O)Nc1ccc2c(c1)OCO2,-6.2,65.7*,-0.2,-4.6
O=[N+]([O-])c1ccc2c(c1)C(O)n1ncnc1S2 (stereo not drawn),-9.8,1.1,-0.5,-4.2
COc1ccccc1-n1c(=O)oc2ccc(Cl)cc2c1=O,-9.0,68.2*,2.3,-6.4
CN1CCc2c(sc(/N=C/c3c[nH]c4ccccc34)c2C#N)C1,-23.6,48.0*,-1.4,-8.7
Cc1ccc(C)c(NC(=S)Nc2cccc3cnccc23)c1,2.1,31.4,0.2,-0.6
O=C(O)c1ccccc1NC(=O)c1ccccc1Nc1ccccc1,-7.3,1.0,3.7,-0.1
SMILES,APOBEC3G inh,AHR act,NTR1 agonist,APOBEC3A inh
CCCn1nc(NC(=O)CC(C)C)c2cc3ccccc3nc21,-0.6,78.1*,0.4,18.8
CN(C)c1ccc(/C=[N+](\[O-])C2N(c3ccccc3)C(=S)SC2(C)C)cc1 (stereo not drawn),-0.5,-2.5,0.0,4.3
Cc1cc(C)n(-c2nc3ccccc3nc2Nc2ccc3c(c2)OCO3)n1,-6.2,76.1*,3.6,1.2
Cc1cc(C)nc(NC(=NCCc2c[nH]c3ccccc23)NC(=O)Nc2ccccc2)n1,-5.5,51.9*,5.4,-1.2
CCOc1ncccc1C(=O)Nc1ccc(F)c(F)c1,-6.0,59.8*,-0.7,-0.3
O=C(NCc1nnc(SCc2ccc(F)cc2)n1-c1ccc(F)cc1)C12CC3CC(CC(C3)C1)C2,-1.1,2.5,0.3,1.6
Cc1ccc2c(c1)=C(c1sc(N(C)c3ccc(O)cc3)nc1O)C(=O)N=2,-6.6,4.3,21.6,-0.4
COc1cc(NS(=O)(=O)c2ccc(NC(=O)/C=C/c3cccc([N+](=O)[O-])c3)cc2)ncn1,3.4,103.6*,0.0,3.2
CCNC(=S)N/N=C/c1c(Cl)cccc1Cl,-2.3,5.7,-1.6,-2.6
